{
  "source": "PubChem BioAssay (Tox21)",
  "note": "Results filed as inconclusive are left out. Unmarked numbers belong to inactive results. The source made the active and inactive calls. Calls follow the shape of the dose curve; as a rule, active = well fitted curve in the direction sought with a large enough effect in the repeat runs; inconclusive = weak or mixed curves; inactive = no such curve, though single readings can be large; an effect the other way counts as inactive or inconclusive. % is scaled to controls: 0 for no effect and ±100 for the full control effect.",
  "data": [
    {"molecular_target": "Cytochrome P450 2C19 (Homo sapiens) (UniProt P33261)", "sequence (P33261 whole entry, looked up)": "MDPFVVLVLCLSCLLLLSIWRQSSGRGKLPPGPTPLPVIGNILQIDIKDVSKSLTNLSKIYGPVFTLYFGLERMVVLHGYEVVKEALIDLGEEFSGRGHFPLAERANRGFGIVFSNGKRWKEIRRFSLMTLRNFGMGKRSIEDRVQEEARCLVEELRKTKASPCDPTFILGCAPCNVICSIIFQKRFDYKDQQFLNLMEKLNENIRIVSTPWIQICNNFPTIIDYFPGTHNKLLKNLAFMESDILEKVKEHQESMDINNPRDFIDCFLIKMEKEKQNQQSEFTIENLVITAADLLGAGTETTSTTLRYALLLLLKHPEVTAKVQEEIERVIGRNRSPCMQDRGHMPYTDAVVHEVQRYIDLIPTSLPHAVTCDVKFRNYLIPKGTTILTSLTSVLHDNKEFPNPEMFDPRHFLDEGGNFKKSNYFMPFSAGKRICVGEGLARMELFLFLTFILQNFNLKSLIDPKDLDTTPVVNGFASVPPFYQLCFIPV", "experiment": "Cytochrome P450 Family 2 Subfamily C Member 19 (CYP2C19) small molecule antagonists: luciferase reporter qHTS assay (AID 1671197); also: nearly all actives have a fitted effect of over 65% in size; also: potency is read from the fitted curve at half-maximal effect", "details": "P450-Glo CYP2C19 enzyme, luciferin luminescence, 1 h; series mostly up to 115 µM; activity change, negative = inhibition: at the top concentration", "method_in_brief": "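Relative luminescence units recorded 20 min after the detection reagent stopped a 1 h, 37C CYP2C19 reaction on proluciferin substrate, which was started by NADPH regeneration following 10 min room-temperature compound preincubation; ketoconazole positive control.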", "values": [
      {"smiles": "CC1(C)OC(=O)Nc2ccc(Br)cc21", "Potency": "17.4 µM (active)"},
      {"smiles": "C1CCCCCCCCCCC1", "activity change, negative = inhibition": "-20.8% [at 23.6 µM]"},
      {"smiles": "CCCc1ccccc1O", "activity change, negative = inhibition": "2.38%"},
      {"smiles": "O=C(O)c1ccccc1-c1ccc(C(F)(F)F)cc1", "activity change, negative = inhibition": "21.9% [at 52.9 µM]"},
      {"smiles": "CC(C)(C)N(CCO)CCO", "activity change, negative = inhibition": "-10.3%"},
      {"smiles": "CC(C)=CCC/C(C)=C/C(=O)O", "Potency": "39.9 µM (active)"},
      {"smiles": "CCN1CCCC1CNC(=O)c1cc(S(N)(=O)=O)ccc1OC", "note": "(stereo not drawn)", "activity change, negative = inhibition": "-5.25%"},
      {"smiles": "Nc1cc(N)cc(C(=O)O)c1", "Potency": "79.6 µM (active)"},
      {"smiles": "CNc1ncnc2nc[nH]c12", "activity change, negative = inhibition": "-6.56%"},
      {"smiles": "CC(C)=CC(=O)O", "activity change, negative = inhibition": "-0.513%"},
      {"smiles": "CCCCCCC(CCCCCCCCCCC(=O)OCC(COC(C)=O)OC(C)=O)OC(C)=O", "note": "(stereo not drawn)", "activity change, negative = inhibition": "-20.6% [at 52.9 µM]"},
      {"smiles": "C1COCCO1", "Potency": "36.4 µM (active)"}
    ]},
    {"molecular_target": "Cytochrome P450 1A2 (Homo sapiens) (UniProt P05177)", "sequence (P05177 whole entry, looked up)": "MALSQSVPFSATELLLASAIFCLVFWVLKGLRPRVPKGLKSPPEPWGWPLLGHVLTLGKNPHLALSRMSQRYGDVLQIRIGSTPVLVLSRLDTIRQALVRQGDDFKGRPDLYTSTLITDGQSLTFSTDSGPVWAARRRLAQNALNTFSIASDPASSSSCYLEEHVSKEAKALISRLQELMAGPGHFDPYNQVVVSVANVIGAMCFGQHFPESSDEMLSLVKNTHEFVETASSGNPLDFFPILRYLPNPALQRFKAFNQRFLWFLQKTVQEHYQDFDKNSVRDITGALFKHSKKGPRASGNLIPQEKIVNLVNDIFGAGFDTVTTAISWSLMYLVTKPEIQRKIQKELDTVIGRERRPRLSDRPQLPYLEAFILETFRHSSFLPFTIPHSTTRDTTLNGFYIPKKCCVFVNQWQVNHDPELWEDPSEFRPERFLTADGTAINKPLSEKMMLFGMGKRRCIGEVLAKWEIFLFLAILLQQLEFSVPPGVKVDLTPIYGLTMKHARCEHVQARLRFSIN", "experiment": "Cytochrome P450 Family 1 Subfamily A Member 2 (CYP1A2) small molecule antagonists: luciferase reporter qHTS assay (AID 1671199); also: nearly all actives have a fitted effect of over 50% in size; also: potency is read from the fitted curve at half-maximal effect", "details": "P450-Glo CYP1A2 enzyme, luciferin luminescence, 1 h; series mostly up to 53 µM; activity change, negative = inhibition: at the top concentration", "method_in_brief": "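Compounds were incubated with CYP1A2 and a luminogenic proluciferin substrate for 10 min at room temperature before the reaction was started with NADPH regeneration solution. After 1 h, detection reagent was added and light output, proportional to CYP activity, was recorded.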", "values": [
      {"smiles": "Cc1cc(C)c(NC(=O)CN(CC(=O)O)CC(=O)O)c(C)c1Br", "activity change, negative = inhibition": "0.789%"},
      {"smiles": "NC(=O)Nc1nc2ccccc2[nH]1", "Potency": "39.6 µM (active)"},
      {"smiles": "CCCCCCCCCCCCCCCCCC(=O)OCCCCCCCCCCCCCC(C)C", "activity change, negative = inhibition": "-6.94% [at 115 µM]"},
      {"smiles": "CC(=O)N[C@@H](CCC(N)=O)C(=O)O", "activity change, negative = inhibition": "11.1%"},
      {"smiles": "c1ccc(CCCc2ccccn2)cc1", "Potency": "22.4 µM (active)"},
      {"smiles": "C=CCOc1nc(OCC=C)nc(OCC=C)n1", "Potency": "6.33 µM (active)"},
      {"smiles": "CC/C=C\\CCCCO", "activity change, negative = inhibition": "-20.6% [at 115 µM]"},
      {"smiles": "C1C2OC2C2C1C1CC2C2OC12", "note": "(stereo not drawn)", "activity change, negative = inhibition": "-17.9% [at 115 µM]"},
      {"smiles": "Cc1c(C)n(CCN(C)C)c2ccc(C(=O)OCCN(C)C)cc12", "Potency": "17.4 µM (active)"},
      {"smiles": "OC1OC[C@@H](O)[C@H](O)[C@H]1O", "note": "(stereo partly drawn)", "activity change, negative = inhibition": "-16.3% [at 115 µM]"},
      {"smiles": "C=C(C)C(=O)OCCC(C)OC(=O)C(=C)C", "note": "(stereo not drawn)", "Potency": "31.7 µM (active)"},
      {"smiles": "O=C(O)/C=C/c1ccc(Cn2ccnc2)cc1", "Potency": "24.5 µM (active)"},
      {"smiles": "C1CCCCCCCCCCC1", "activity change, negative = inhibition": "-2.41% [at 23.6 µM]"},
      {"smiles": "CC(C)=CCC/C(C)=C/C(=O)O", "activity change, negative = inhibition": "-21.2% [at 115 µM]"},
      {"smiles": "Nc1cc(N)cc(C(=O)O)c1", "activity change, negative = inhibition": "-23.3% [at 115 µM]"},
      {"smiles": "CNc1ncnc2nc[nH]c12", "activity change, negative = inhibition": "7.52% [at 115 µM]"}
    ]},
    {"molecular_target": "Voltage-gated inwardly rectifying potassium channel KCNH2 (Homo sapiens) (UniProt Q12809)", "sequence (Q12809 whole entry, looked up)": "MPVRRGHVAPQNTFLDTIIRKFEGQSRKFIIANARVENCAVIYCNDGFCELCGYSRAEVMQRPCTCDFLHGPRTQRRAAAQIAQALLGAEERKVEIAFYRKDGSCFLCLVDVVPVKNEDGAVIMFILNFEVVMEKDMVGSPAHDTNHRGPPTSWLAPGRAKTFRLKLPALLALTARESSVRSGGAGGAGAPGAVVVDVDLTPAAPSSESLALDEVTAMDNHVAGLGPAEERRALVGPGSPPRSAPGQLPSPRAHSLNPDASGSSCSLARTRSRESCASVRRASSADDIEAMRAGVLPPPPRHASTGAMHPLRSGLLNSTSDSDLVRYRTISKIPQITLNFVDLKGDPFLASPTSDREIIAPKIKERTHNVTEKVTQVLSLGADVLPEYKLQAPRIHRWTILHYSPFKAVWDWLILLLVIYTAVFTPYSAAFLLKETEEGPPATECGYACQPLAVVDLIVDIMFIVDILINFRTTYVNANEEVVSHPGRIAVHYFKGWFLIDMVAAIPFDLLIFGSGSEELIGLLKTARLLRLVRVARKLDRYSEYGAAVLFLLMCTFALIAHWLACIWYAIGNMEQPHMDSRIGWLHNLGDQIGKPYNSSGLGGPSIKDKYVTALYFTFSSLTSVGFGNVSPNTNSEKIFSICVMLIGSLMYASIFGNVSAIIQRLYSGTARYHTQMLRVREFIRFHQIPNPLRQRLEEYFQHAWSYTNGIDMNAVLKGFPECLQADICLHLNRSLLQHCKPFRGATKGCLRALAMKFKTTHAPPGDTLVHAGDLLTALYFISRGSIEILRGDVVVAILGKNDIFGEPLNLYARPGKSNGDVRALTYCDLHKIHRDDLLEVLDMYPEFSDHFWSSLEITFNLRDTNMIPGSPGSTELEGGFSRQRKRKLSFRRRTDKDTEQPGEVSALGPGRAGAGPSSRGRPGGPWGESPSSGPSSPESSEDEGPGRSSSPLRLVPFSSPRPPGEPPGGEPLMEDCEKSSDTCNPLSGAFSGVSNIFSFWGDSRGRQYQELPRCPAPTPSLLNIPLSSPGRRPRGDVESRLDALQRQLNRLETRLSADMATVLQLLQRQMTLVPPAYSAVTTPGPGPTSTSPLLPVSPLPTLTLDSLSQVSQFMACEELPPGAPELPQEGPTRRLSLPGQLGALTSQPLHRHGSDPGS", "experiment": "Human Ether-a-go-go-Related Gene (hERG) channel small molecule antagonists: fluorescence cell-based qHTS assay (AID 1671200);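 also: hERG-expressing U2OS cells given a thallium stimulus after FluxOR II dye loading; nearly all actives have a fitted effect of over 50% in size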", "details": "hERG-U2OS cells, FluxOR thallium flux fluorescence; series mostly up to 76.8 µM; activity change, negative = inhibition: at the top concentration", "method_in_brief": "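hERG-U2OS cells plated overnight at 37 C, loaded with FluxOR II dye 1 h at RT in dark; after 10 min, thallium stimulus added. Fluorescence (480/540 nm) read kinetically for 2 min at 1 s intervals.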", "values": [
      {"smiles": "Cc1cc(C)c(NC(=O)CN(CC(=O)O)CC(=O)O)c(C)c1Br", "activity change, negative = inhibition": "2.35% [at 35.3 µM]"},
      {"smiles": "OCC(O)[C@@H](O)[C@H](O)[C@H](O)CO[C@H]1O[C@H](CO)[C@@H](O)[C@H](O)[C@H]1O", "note": "(stereo partly drawn)", "activity change, negative = inhibition": "0.281%"},
      {"smiles": "NC(=O)Nc1nc2ccccc2[nH]1", "activity change, negative = inhibition": "0.742%"},
      {"smiles": "CC(C=O)Cc1ccc(C(C)C)cc1", "note": "(stereo not drawn)", "activity change, negative = inhibition": "-0.687%"},
      {"smiles": "C1=C\\CC/C=C\\CC/C=C\\CC/1", "activity change, negative = inhibition": "3.16%"},
      {"smiles": "CCCCCCCCCCCCCCCCCC(=O)OCCCCCCCCCCCCCC(C)C", "activity change, negative = inhibition": "-1.61%"},
      {"smiles": "CC(=O)N[C@@H](CCC(N)=O)C(=O)O", "activity change, negative = inhibition": "4.48% [at 35.3 µM]"},
      {"smiles": "Cc1ccc(Nc2ccc(O)c3c2C(=O)c2ccccc2C3=O)cc1", "activity change, negative = inhibition": "0.32%"},
      {"smiles": "c1ccc(CCCc2ccccn2)cc1", "activity change, negative = inhibition": "-4.81%"},
      {"smiles": "CC1=CCC2C(C1)C2(C)C", "note": "(stereo not drawn)", "activity change, negative = inhibition": "-0.324%"},
      {"smiles": "CC(C)COC(=O)C(C)C", "activity change, negative = inhibition": "9.12%"},
      {"smiles": "C=CCOc1nc(OCC=C)nc(OCC=C)n1", "activity change, negative = inhibition": "-10.3%"},
      {"smiles": "Cc1ccccc1Br", "activity change, negative = inhibition": "1.58%"},
      {"smiles": "C#CC(O)CCCCC", "note": "(stereo not drawn)", "activity change, negative = inhibition": "4.36%"},
      {"smiles": "CC/C=C\\CCCCO", "activity change, negative = inhibition": "-0.605%"},
      {"smiles": "C1C2OC2C2C1C1CC2C2OC12", "note": "(stereo not drawn)", "activity change, negative = inhibition": "3.18%"},
      {"smiles": "N#CC1(O)CCCCC1", "activity change, negative = inhibition": "1%"},
      {"smiles": "Cc1c(C)n(CCN(C)C)c2ccc(C(=O)OCCN(C)C)cc12", "activity change, negative = inhibition": "12.9% [at 35.3 µM]"},
      {"smiles": "C=CC(=O)N1CCOCC1", "activity change, negative = inhibition": "1.08%"},
      {"smiles": "CC(C)(O)c1ccccc1", "activity change, negative = inhibition": "-0.581%"},
      {"smiles": "OC1OC[C@@H](O)[C@H](O)[C@H]1O", "note": "(stereo partly drawn)", "activity change, negative = inhibition": "0.603%"},
      {"smiles": "C=C(C)C(=O)OCCC(C)OC(=O)C(=C)C", "note": "(stereo not drawn)", "activity change, negative = inhibition": "-0.162%"},
      {"smiles": "Cc1cc(C)cc(OCC2CNC(=O)O2)c1", "note": "(stereo not drawn)", "activity change, negative = inhibition": "-0.926% [at 35.3 µM]"},
      {"smiles": "O=C(O)/C=C/c1ccc(Cn2ccnc2)cc1", "activity change, negative = inhibition": "2.98% [at 35.3 µM]"},
      {"smiles": "CC1(C)OC(=O)Nc2ccc(Br)cc21", "activity change, negative = inhibition": "4.77% [at 35.3 µM]"},
      {"smiles": "C1CCCCCCCCCCC1", "activity change, negative = inhibition": "-1.65% [at 15.8 µM]"},
      {"smiles": "CCCc1ccccc1O", "activity change, negative = inhibition": "9.24%"},
      {"smiles": "O=C(O)c1ccccc1-c1ccc(C(F)(F)F)cc1", "activity change, negative = inhibition": "0.364% [at 35.3 µM]"},
      {"smiles": "CC(C)(C)N(CCO)CCO", "activity change, negative = inhibition": "2.61%"},
      {"smiles": "CC(C)=CCC/C(C)=C/C(=O)O", "activity change, negative = inhibition": "5.49%"},
      {"smiles": "Nc1cc(N)cc(C(=O)O)c1", "activity change, negative = inhibition": "-4.23%"},
      {"smiles": "CNc1ncnc2nc[nH]c12", "activity change, negative = inhibition": "8.03%"},
      {"smiles": "CC(C)=CC(=O)O", "activity change, negative = inhibition": "-3.33%"},
      {"smiles": "CCCCCCC(CCCCCCCCCCC(=O)OCC(COC(C)=O)OC(C)=O)OC(C)=O", "note": "(stereo not drawn)", "activity change, negative = inhibition": "-0.961% [at 35.3 µM]"},
      {"smiles": "C1COCCO1", "activity change, negative = inhibition": "-2.73%"}
    ]}
  ]
}
